Data from PubChem BioAssay AID1076 (NMMLSC, 2008).
Active and inactive are the calls of the source.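 How the source made its calls: active means cell event count below 40, meaning activity score above 60 where score is 100 minus count; inactive means the rest.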

Assay: cytotoxicity in LNCaP prostate cells – cell-based, cell event count, single point, cytotoxicity control for prostate differentiation activator project, confirmation (AID 1076);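 further: counts scatter-gated live cells after medium removal discards detached dead cells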
Details: LNCaP cell loss, flow cytometry event count, 4 d, stronger effect = lower value

Structure (SMILES): COc1ccccc1N1CCN(C(=O)CCn2c(=O)[nH]c3ccsc3c2=O)CC1
- cell event count (at 100 µM): 206 (inactive)
- cell event count (event count, at 10 µM): 224

Structure (SMILES): Cc1oc(-c2ccccc2F)nc1CN1CCC(C(=O)NC2CC2)CC1
- cell event count (at 100 µM): 363 (inactive)
- cell event count (event count, at 10 µM): 496

Structure (SMILES): COc1ccc(-c2oc3ncn(CCN4CCOCC4)c(=N)c3c2-c2ccc(OC)cc2)cc1
- cell event count (at 100 µM): 26 (inactive)
- cell event count (event count, at 10 µM): 237

Structure (SMILES): CCn1c(=O)cc(OCC(=O)NCCCN2CCN(c3cccc(Cl)c3)CC2)c2ccccc21
- cell event count (at 100 µM): 20 (inactive)
- cell event count (event count, at 10 µM): 307

Structure (SMILES): COCCn1cc(C(=O)N2CCCC(C)C2)c2c3ccccc3n(C)c2c1=O (stereo unspecified)
- cell event count (at 100 µM): 180 (inactive)
- cell event count (event count, at 10 µM): 176

Structure (SMILES): COc1cccc(Oc2cnc(N)nc2-c2ccc(OC)cc2O)c1
- cell event count (at 100 µM): 9 (inactive)
- cell event count (event count, at 10 µM): 180

Structure (SMILES): CCOC(=O)c1sc2ncnc(N3CCN(c4ccc(OC)cc4)CC3)c2c1C
- cell event count (at 100 µM): 16 (inactive)
- cell event count (event count, at 10 µM): 76.5

Structure (SMILES): CCCS(=O)(=O)N1CCCC(C(=O)NCCCN2CCN(c3cccc(Cl)c3)CC2)C1 (stereo unspecified)
- cell event count (at 100 µM): 53 (inactive)
- cell event count (event count, at 10 µM): 114

Structure (SMILES): Cn1c(=O)cc(SCC(=O)NCCCN2CCN(c3ccc(F)cc3)CC2)c2ccccc21
- cell event count (at 100 µM): 30 (inactive)
- cell event count (event count, at 10 µM): 211

Structure (SMILES): O=C(c1ccc(COCC(F)(F)F)o1)N1CCCCCC1
- cell event count (at 100 µM): 118 (inactive)
- cell event count (event count, at 10 µM): 104

Structure (SMILES): COc1ccc(-c2noc(CCC(=O)NCCCN3CCC(C)CC3)n2)cc1
- cell event count (at 100 µM): 63 (inactive)
- cell event count (event count, at 10 µM): 136

Structure (SMILES): Cc1oc(-c2ccc(Cl)cc2)nc1CN1CCC(C(=O)N2CCc3ccccc3C2)CC1
- cell event count (at 100 µM): 18 (inactive)
- cell event count (event count, at 10 µM): 320

Structure (SMILES): CCCOc1ccc2nc(NC(=O)OC)[nH]c2c1
- cell event count (at 100 µM): 12 (inactive)
- cell event count (event count, at 10 µM): 102

Structure (SMILES): COc1ccc(-n2c3c(cc(C(=O)N4CCC(C)CC4)c2=O)C(=O)CC(C)(C)C3)cc1
- cell event count (at 100 µM): 115 (inactive)
- cell event count (event count, at 10 µM): 93

Structure (SMILES): COc1ccc2cc3c(N)nn(C(=O)Cc4ccccc4OC)c3nc2c1
- cell event count (at 100 µM): 20 (inactive)
- cell event count (event count, at 10 µM): 287

Structure (SMILES): CCCc1cc(-c2n[nH]c(C)c2-c2ccc(C(=O)OCC)o2)c(O)cc1O
- cell event count (at 100 µM): 7 (active)
- cell event count (event count, at 10 µM): 71

Structure (SMILES): Cc1cccc(-c2nc(CN3CCCC(C(=O)NC4CCCC4)C3)c(C)o2)c1 (stereo unspecified)
- cell event count (at 100 µM): 29 (inactive)
- cell event count (event count, at 10 µM): 328

Structure (SMILES): COC(=O)C1=C(C)N=c2s/c(=C/c3cccs3)c(=O)n2C1c1cccs1 (stereo unspecified)
- cell event count (at 100 µM): 125 (inactive)
- cell event count (event count, at 10 µM): 320

Structure (SMILES): CCOC(=O)N1CCN(C(=O)Cc2ccc(-n3c(=O)[nH]c4ccccc4c3=O)cc2)CC1
- cell event count (at 100 µM): 302 (inactive)
- cell event count (event count, at 10 µM): 265

Structure (SMILES): Cc1cc(N2C(=O)C3C4C=CC(C4)C3C2=O)ccc1Br (stereo unspecified)
- cell event count (at 100 µM): 272 (inactive)
- cell event count (event count, at 10 µM): 69.5

Structure (SMILES): COc1ccc(C(CC(=O)O)NC(=O)Cc2ccccc2)cc1 (stereo unspecified)
- cell event count (at 100 µM): 186 (inactive)
- cell event count (event count, at 10 µM): 66.5

Structure (SMILES): CCn1c(=S)ccc2ccc(OC)cc21
- cell event count (at 100 µM): 139 (inactive)
- cell event count (event count, at 10 µM): 118

Structure (SMILES): CCN(CC)CCNC(=O)c1nn(-c2ccc(C)cc2)c(=O)c2c1c1ccccc1n2C
- cell event count (at 100 µM): 18 (inactive)
- cell event count (event count, at 10 µM): 136

Structure (SMILES): CCc1cc(C)cc(OCCNC(=O)c2ncn[nH]2)c1
- cell event count (at 100 µM): 171 (inactive)
- cell event count (event count, at 10 µM): 54

Structure (SMILES): CC(=O)c1cccc(NC2c3ccccc3C(=O)N2Cc2ccc3c(c2)OCO3)c1 (stereo unspecified)
- cell event count (at 100 µM): 121 (inactive)
- cell event count (event count, at 10 µM): 281

Structure (SMILES): COCCCN(C(=O)Nc1ccccc1)C(C)c1ccncc1 (stereo unspecified)
- cell event count (at 100 µM): 238 (inactive)
- cell event count (event count, at 10 µM): 387

Structure (SMILES): N=c1c(C(=O)NC2CCCC2)cc2c(=O)n3ccccc3nc2n1C1CCCC1
- cell event count (at 100 µM): 12 (active)
- cell event count (event count, at 10 µM): 55

Structure (SMILES): CCSc1nnc(Cn2c(=O)sc3ccccc32)n1-c1ccccc1C
- cell event count (at 100 µM): 249 (inactive)
- cell event count (event count, at 10 µM): 171

Structure (SMILES): Cc1nc(NCCNC(=O)c2ccco2)c2c(C)c(C)sc2n1
- cell event count (at 100 µM): 83 (inactive)
- cell event count (event count, at 10 µM): 170

Structure (SMILES): Cc1oc(-c2cccc(Cl)c2)nc1CN1CCC(C(=O)NCc2ccco2)CC1
- cell event count (at 100 µM): 100 (inactive)
- cell event count (event count, at 10 µM): 189

Structure (SMILES): Cc1oc(-c2cccc(Cl)c2)nc1CN1CCC(C(=O)NCC2CCCO2)CC1 (stereo unspecified)
- cell event count (at 100 µM): 174 (inactive)
- cell event count (event count, at 10 µM): 165

Structure (SMILES): Oc1c(CN2CCCCC2)cc(COCc2ccccc2)c2cccnc12
- cell event count (at 100 µM): 35 (inactive)
- cell event count (event count, at 10 µM): 92

Structure (SMILES): CCc1ccc(-c2nc(CN3CCC(C(=O)N4CCN(c5ccccn5)CC4)CC3)c(C)o2)cc1
- cell event count (at 100 µM): 10 (inactive)
- cell event count (event count, at 10 µM): 212

Structure (SMILES): Cc1oc(-c2ccc(Cl)cc2)nc1CN1CCC(C(=O)N2CCN(Cc3ccccc3)CC2)CC1
- cell event count (at 100 µM): 3 (inactive)
- cell event count (event count, at 10 µM): 224

Structure (SMILES): O=C(CCNC(=O)Cn1ccc2ccccc2c1=O)NCCCN1CCN(c2ccccc2F)CC1
- cell event count (at 100 µM): 112 (inactive)
- cell event count (event count, at 10 µM): 126

Structure (SMILES): C=CCn1c(=N)n(CC(O)COc2ccc(OC)cc2)c2ccccc21 (stereo unspecified)
- cell event count (at 100 µM): 37 (inactive)
- cell event count (event count, at 10 µM): 126

Structure (SMILES): Cn1c(=O)cc(OCC(=O)NCCCN2CCN(c3cccc(Cl)c3)CC2)c2ccccc21
- cell event count (at 100 µM): 10 (inactive)
- cell event count (event count, at 10 µM): 280

Structure (SMILES): O=C(Cc1ccc(-n2cccc2)cc1)NCc1cccs1
- cell event count (at 100 µM): 160 (inactive)
- cell event count (event count, at 10 µM): 133
